Screening data from PubChem BioAssay.
BAZ2B block: inhibitors of human BAZ2B bromodomain. AlphaScreen BAZ2B-H3K14Ac peptide displacement. Q9UIF8. actives 4.4% (n = 360,000). Potency, µM (series often up to 114 µM), for the others: at the highest dose activity change, negative = inhibition, most hits filed as inhibitors; note: potency is the fitted concentration of half-maximal effect; % is set by controls: 0 for no effect and ±100 for the full control effect; nearly all actives have a fitted effect of over 60% in size
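Inhibition is scored as reduced AlphaScreen emission. The BAZ2B/b-H3(5-23)K14Ac complex (50 nM each) in PBS pH 7.4, 0.01% Tween-20 meets compound (up to 110 uM) for 30 min at RT before bead addition.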
CtBP-E1A blk: blocks the CtBP interaction with E1A; AlphaScreen GST-E1A/His-CtBP binding, 1536-well; hits give low values; activity change, % (no concentration beside the values); actives 0.49% (n = 340,000); in the data active = activity change below about -65%; inconclusive = mostly about -30% to -63%; note: % is set by controls: 0 for no effect and ±100 for the full control effect
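Homogeneous bead-based format: GST-tagged E1A captured on glutathione donor beads, His-tagged CtBP on nickel acceptor beads; compounds precede bead addition by 2 h at 37 °C.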
G9a block: inhibitors of human histone lysine methyltransferase G9a. G9a H3K9 monomethylation, AlphaScreen, 2 h. Potency, µM (top dose mostly 102 µM), for inactives: top-dose activity, negative = inhibition, actives largely listed as inhibitors. actives 8.8% (n = 350,000). Q96KQ7. AID 504332; note: potency is the fitted concentration of half-maximal effect; % is set by controls: 0 for no effect and ±100 for the full control effect; nearly all actives have a fitted effect of over 75% in size
Target sequence (Q96KQ7 913-1193 limits assumed): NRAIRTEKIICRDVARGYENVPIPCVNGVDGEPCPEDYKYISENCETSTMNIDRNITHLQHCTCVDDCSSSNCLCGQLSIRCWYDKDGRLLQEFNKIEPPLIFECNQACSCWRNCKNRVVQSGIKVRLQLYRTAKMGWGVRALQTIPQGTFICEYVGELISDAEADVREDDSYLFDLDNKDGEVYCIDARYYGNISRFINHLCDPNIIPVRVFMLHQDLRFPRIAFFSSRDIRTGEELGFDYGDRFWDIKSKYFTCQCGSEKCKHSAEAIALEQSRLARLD
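Readings reflect AlphaScreen signal from monomethyl-H3K9 antibody detection. HMT at 20 nM; substrate b-H3K9 500 nM; cofactor SAM 20 uM; 2 h RT reaction; compounds tested as titrations in qHTS with 15 min preincubation.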
Six1-Eya2 blk: blocks human Six1 binding to Eya2. Q15475+O00167. AlphaScreen GST-Six1/His-Eya2 binding, biochemical; hits give low values. activity change, % (concentration not given with the values). actives 0.56% (n = 360,000). AID 651725; in the data active = activity change below about -65%; inconclusive = mostly about -30% to -63%; note: % is set by controls: 0 for no effect and ±100 for the full control effect
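GST-Six1 + His-Eya2 (5X stock: 250/500 nM); Tris pH 8.0, 300 mM NaCl, 0.05% BSA, 0.02% Tween 20; GSH donor/Ni acceptor beads; 1 h 37 °C dark; AlphaScreen readout.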
JMJD2A Tudor inh: blocks the human JMJD2A Tudor domain | AID 504339 | AlphaScreen JMJD2A-Tudor / H3K4me3 peptide binding | Potency, µM (doses to about 114 µM), for the others: at the top dose activity change, negative = inhibition, actives largely listed as inhibitors | actives 4.4% (n = 390,000) | O75164; note: potency is the fitted concentration of half-maximal effect; % is set by controls: 0 for no effect and ±100 for the full control effect; nearly all actives have a fitted effect of over 50% in size
HP1b binding inh: HP1-beta chromodomain-methylated histone interaction inhibition; Potency, µM (doses to about 114 µM), for the others: at the top dose activity change, negative = inhibition, hits mostly inhibitors; actives 0.56% (n = 390,000); P83916; AlphaScreen HP1-beta / biotin-H3K9me3 peptide binding; note: potency is the fitted concentration of half-maximal effect; nearly all actives have a fitted effect of over 70% in size
Target sequence (P83916 whole entry, looked up): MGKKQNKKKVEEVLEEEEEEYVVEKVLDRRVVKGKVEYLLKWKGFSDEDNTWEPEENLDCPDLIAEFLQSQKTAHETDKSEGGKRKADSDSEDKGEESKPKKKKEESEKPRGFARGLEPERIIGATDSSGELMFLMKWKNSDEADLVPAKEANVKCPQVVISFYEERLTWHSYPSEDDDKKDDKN
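HP1-beta protein (50 nM final) preincubated 30 min at room temperature with biotinylated H3(1-18)K9me3 peptide (50 nM) in PBS pH 7.4, 0.01% Tween-20, then compound added for 30 min. AlphaScreen streptavidin donor/nickel chelate acceptor beads (10 ug/mL final), 30 min dark, luminescence read.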
The depositor's hits bear a star; ? = inconclusive; nt = not tested or not shown; ! = not confirmed by another sample; [ ] = another dose, or the depositor's remark. Rows were chosen to be rich in hits. Some 10% of all compounds tested hit in one or more screens of this group. Unless noted, calls come from the whole dose curve; as a rule, active = well fitted inhibition curve with a large enough effect; inconclusive = small, poorly fitted or top-dose-only effect; inactive = no such curve, though single readings can be large or run the other way.

SMILES	BAZ2B block	CtBP-E1A blk	G9a block	Six1-Eya2 blk	JMJD2A Tudor inh	HP1b binding inh
CC(=O)NNC(=O)c1sc(=S)n(C)c1C	0.9%	0.7	22.7%[59 µM]	6.2	-1.1%	16.9%
CC(=O)c1ccc(-c2ccc(C(=O)N3CCN(c4ccc(F)cc4)CC3)o2)cc1	nt	-3.1	31.6µM*	-14.4	?	-0.1%
Cc1cccc(S(=O)(=O)NNC(=O)c2sc(C)nc2C)c1	-22.2%	15.1	?	16.4	10µM*	5.6%
CN1CCN(c2nc3c(c(=O)n(C)c(=O)n3C)n2Cc2cccc(Br)c2)CC1	3.2%	-14.1	nt	-3.7	-10.3%	26.0%
COc1cc(N)ccc1NC(=O)c1cccs1	5.9%	-9.6	8.91µM*	-12.7	-33.3%	30.9%
c1ccc(C(c2nnnn2C2CCCC2)N2CCCCCC2)nc1 (stereo not drawn)	50.1µM*	-4.1	28.2µM*	-5.8	50.1µM*	7.4%
C#CCOCCOCCOCCNc1nc(N2CCN(C(=O)Cn3cc(CCCCN)nn3)CC2)nc(N2CCN(C(=O)Cn3cc(CC(C)O)nn3)CC2)n1 (stereo not drawn)	?	0.1	50.1µM*	15.0	-11.4%	85.1%
O=C(NCCCN1CCN(c2ccccc2)CC1)c1sc2ncccc2c1-n1cccc1	?	nt	-30.2%[59 µM]	nt	?	-16.0%[57 µM]
CC(C)N(C(=O)[C@H]1CC(CC(=O)NCc2ccco2)C(=O)N2CCc3c([nH]c4ccccc34)[C@]12C)C(C)C (stereo partly drawn)	nt	-1.7	nt	-6.0	-25.3%	14.6%
Cc1nn(C(=O)c2cccc([N+](=O)[O-])c2C)c(C)c1S(=O)(=O)N1CCCCCC1	-20.5%	nt	-2.7%[59 µM]	nt	-8.3%	12.4%[57 µM]
Cc1ccc(-n2c([S-])c(C(=O)Nc3ccc(OC(F)F)cc3)[n+]3ccc(C(=O)NCCO)cc23)cc1C	-37.4%	-9.0	10µM*	-3.6	-10.3%	10.1%
CCOC(=O)C1CCCCN1Cc1cn(C)nc1-c1ccccc1F (stereo not drawn)	2.0%	3.8	-35.6%	10.6	5.3%	18.2%
Cc1ccc(Cn2c(-n3nc(C)cc3C)nc3c2c(=O)[nH]c(=O)n3C)cc1	-3.9%	5.0	-1.2%	-2.3	-3.2%	28.1%
O=C(Nc1ccccc1)Nc1cccc2nsnc12	23.9%	1.4	24.6%[12.7 µM]	21.6	63.9%	95.7%
CN(C)c1ccc(C(=O)Nc2c(C(=O)NC(C)(C)C)oc3ccccc23)cc1	-12.2%[57.1 µM]	nt	-48.3%[59 µM]	nt	-27.8%	1.1%
Cc1ccc2c(c1)C(c1ccncc1)=NNC(c1ccccc1)=N2	-19.8%	1.1	14.8%	2.9	-25.4%	-18.5%
COc1ccc(OC)c2c(C)cc(N3CCN(C(=O)c4ccc(F)cc4)CC3)nc12	50.1µM*	-24.4	?	-8.2	?	-26.8%
COc1cc(C2C(C(=O)c3ccco3)=C(O)C(=O)N2Cc2ccccc2)ccc1O (stereo not drawn)	-29.1%	2.0	70.8µM*	1.4	56.2µM*	-5.4%
CCOc1ccc(NC(=S)Nc2cccc3cnccc23)cc1	-13.9%	-12.5	?	-7.4	-12.8%	-11.4%
O=C(N/N=C/C=C\c1ccco1)c1cccs1	44.7µM*	-0.6	?	-20.3	-23.1%	7.1%
COc1ccc(-c2[nH]c(-c3cc(OC)c4c(c3)OCO4)nc2-c2ccccc2)cc1	?	?	39.8µM*	?	?	?
Cc1ccc(Nc2nc(-c3ccccc3)c(CC(=O)O)s2)cc1	-26.7%	nt	44.7µM*	1.7	2.3%[11.4 µM]	-23.0%
COCc1nnc(NS(=O)(=O)c2ccc(C)cc2)s1	-9.0%	10.3	-8.7%[12.7 µM]	6.4	?	62.6%
CN(Cc1ccco1)S(=O)(=O)c1cc(F)ccc1CN1C(=O)c2cccnc2C1=O	?	nt	1.9%	-5.2	12.8%	42.8%
Nc1c(-c2ccc3c(c2)OCCO3)oc2ccccc2c1=O	34.0%	19.8	50.1µM*	31.0	30.0%[57.1 µM]	45.3%
CCCc1ccc(S(=O)(=O)N2CCN(Cc3ccco3)CC2)cc1	-4.6%	-5.4	nt	-0.8	-22.6%	10.3%
CCOc1ccccc1NC(=O)Cn1c(=O)n(-c2ccc(C)c(C)c2)c(=O)c2oc3ccccc3c21	-17.2%	nt	2.6%[59 µM]	nt	-14.7%	22.5%
